Laboratory results: PubChem BioAssay AID493194 (Broad Institute, 2011)
Potency and affinity values are given separately. Records with an inconclusive call do not appear. The source made the active and inactive calls.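 The calls were made as follows: active = a valid curve of falling signal whose half-effect concentration is at most ten times the top tested dose; inconclusive = flat curve at 30 to 70% inhibition, or poor fit; inactive = signal rise, flat within 30%, or potency beyond limit.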

target: Scavenger receptor class B member 1 (Mus musculus) (UniProt Q61009); test: mouse SR-BI DiI-HDL uptake blockers – ldlA[mSR-BI] cells, fluorescence, cherry pick, dose response (AID 493194); details: CHO ldlA[mSR-BI] DiI-HDL uptake fluorescence, 3 h; series mostly up to 35 µM;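 also: CHO cells lacking LDL receptor and overexpressing mouse SR-BI; cellular uptake of fluorescently labeled HDL measured as cell fluorescence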
Sequence (Q61009 whole entry, looked up): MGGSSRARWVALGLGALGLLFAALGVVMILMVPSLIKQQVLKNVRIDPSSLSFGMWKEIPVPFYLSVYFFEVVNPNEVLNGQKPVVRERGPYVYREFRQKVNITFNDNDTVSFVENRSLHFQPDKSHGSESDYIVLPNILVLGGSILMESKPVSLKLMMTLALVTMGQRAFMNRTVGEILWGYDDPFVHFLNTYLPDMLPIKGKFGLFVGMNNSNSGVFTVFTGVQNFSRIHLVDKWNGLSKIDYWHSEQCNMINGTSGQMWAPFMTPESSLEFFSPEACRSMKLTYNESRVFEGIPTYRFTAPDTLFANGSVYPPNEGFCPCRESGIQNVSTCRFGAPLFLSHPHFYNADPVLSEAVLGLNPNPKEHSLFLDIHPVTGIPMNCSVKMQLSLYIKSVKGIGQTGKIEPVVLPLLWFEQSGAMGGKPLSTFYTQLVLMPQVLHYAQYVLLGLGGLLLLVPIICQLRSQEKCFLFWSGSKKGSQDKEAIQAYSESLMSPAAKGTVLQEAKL

outcome, inactive:
COc1cc(/C=C\C(=O)NCc2ccc3c(c2)cc(C)n3C)cc(OC)c1OC
CCOC(=O)C1CCCN(C(=O)c2cc(COc3ccc(C)nc3)on2)C1 (stereo not drawn)
CCOC(=O)C1=CN(c2cccc(F)c2)C=C(C(=O)OCC)C1c1cc(OC)c(O)c([N+](=O)[O-])c1
O=C(NC1CC1)c1ccc(CN(c2ccccc2)S(=O)(=O)c2ccccc2)cc1
CC(C)(C)C(=O)Nc1sc2c(c1-c1nc3ccccc3[nH]1)CCCC2
Oc1csc(Cc2nc(-c3ccc4ccccc4c3)cs2)n1
CC(C)CN(C(=O)COC(=O)C12CC3CC(CC(O)(C3)C1)C2)C1CCS(=O)(=O)C1 (stereo not drawn)
CN(C(=O)c1cc(-n2cnnc2)ccc1Cl)c1ccccc1
CCC(C)n1ncn(-c2ccc(N3CCN(c4ccc(OCC5COC(Cn6cncn6)(c6ccc(Cl)cc6Cl)O5)cc4)CC3)cc2)c1=O (stereo not drawn)
CCCCC(=O)Nc1cccc(NC(=O)c2ccccc2Br)c1
Cn1c(CCN2CCN(c3ccccn3)CC2)nc2cc(NS(=O)(=O)c3ccc(Cl)cc3)ccc21
Cc1ccc(-c2cc(C(F)F)n3ncc(C(=O)N4CCN(c5cccc(C)c5C)CC4)c3n2)cc1
CCSCC1COC(c2cccn2Cc2ccc(C)cc2)=N1 (stereo not drawn)
COc1ccc(N(CC(=O)NC2CCCC2)C(=O)Cn2nnc(-c3ccc(C)cc3)n2)cc1
Cn1c(C(=O)N2CCC(C(=O)N3CCN(Cc4ccc5c(c4)OCO5)CC3)CC2)cc2sccc21
Cc1ccc(-c2sc(-c3ccccc3)nc2CC(=O)Nc2ccccc2F)cc1
COc1cccc(-c2nnc(SC(C(=O)c3c[nH]c4ccccc34)c3ccccc3)n2C)c1 (stereo not drawn)
COc1ccc(-c2nnc(SCC(=O)Nc3ncc(C(F)(F)F)cc3Cl)n2CC(C)C)cc1
Cc1ccc(NS(=O)(=O)c2ccc(C(=O)NNC(=O)c3ccccc3O)cc2)cc1
COc1ccc(OC[C@@H](O)CNC(=O)c2cccc3c2C(=O)c2ccc(-c4ccc(F)cc4OCc4ccccc4)cc2S3(=O)=O)cc1
Cc1nc2c(cnn2-c2ccccc2Cl)c(=O)n1-c1ccc(N2CCC(C)CC2)cc1
COc1ccc(C(=O)N2CCN(c3ccc([N+](=O)[O-])c(NCCc4ccc(OC)c(OC)c4)c3)CC2)cc1
Cc1ccccc1C(=O)NC1CC2CCCC(C1)N2C(=O)Nc1ccccc1 (stereo not drawn)
CNc1sc(C(=O)c2cccs2)c(N)c1-c1nc2ccccc2s1
Cc1cc(=O)oc2cc(OCC(=O)N3CCN(C(=O)C4COc5ccccc5O4)CC3)c(Cl)cc12 (stereo not drawn)
CCOc1ccc(CCNC(=O)Cn2ncn3nc(-c4ccc(OC)cc4)cc3c2=O)cc1
Fc1ccc(-c2cc(-c3cccs3)cc(-c3ccccc3)n2)cc1
COc1ccc(CCn2c(C)cc(C(=O)CSc3nc(N)cc(=O)[nH]3)c2C)cc1
Cc1ccc(-c2cc(C(=O)Nc3sc4c(c3C(=O)NCc3ccco3)CCC4)[nH]n2)c(O)c1
CCOC(=O)Nc1cccc(NC(=O)c2cc(OC)cc(OC)c2)c1
CCCCn1nc2cc(C(=O)NC3CCCc4ccccc43)ccc2c1OCC (stereo not drawn)
CCCC(=O)N1CCc2cc(-c3nc(N)sc3C)ccc21
CC(=O)c1c(C)[nH]c(C(=O)OCc2nc3ccsc3c(=O)[nH]2)c1C
CCCCC(c1nnnn1CC1CCCO1)N1CCN(c2cc(Cl)ccc2C)CC1 (stereo not drawn)
O=C(Nc1nc(-c2ccccn2)cs1)c1ccc(-c2ccccc2F)o1
O=C(NCC1CCCO1)c1ccc2c(c1)N(Cc1ccc(F)cc1Cl)C(=O)CS2 (stereo not drawn)
COc1ccc(C2C(C#N)=C(N)N(c3ccccc3C#N)C3=C2C(=O)CCC3)cc1CN1CCCC1 (stereo not drawn)
Clc1ccc(Cn2nnc(-c3ccc(N4CCOCC4)cc3)n2)cc1
